# Measurements taken from PubChem BioAssay AID463173 (ICCB-Longwood Screening Facility, Harvard Medical School, 2010).
# In all, about 52,000 compounds went through this assay and about 1,700 (3.3%) were called active. The entries come from a sample that favours actives as a whole. Unmarked numbers belong to inactive results. Cut-off read from the data, not from the text of the source: active = survival mostly below about 52% (no sharp cut-off); inactive = mostly above about 56%.
# System: Wild type
# Experiment: S. aureus survival, RN4220 and DeltatarO strains – OD600, teichoic acid synthesis inhibitors, primary screen (AID 463173)
# Settings: S. aureus RN4220 wild type/DeltatarO growth, OD600, 18 h, active compounds read low, screened at 18.75 µg/mL (by protocol)
row,SMILES,survival
1,COc1ccc(-c2cc(C(F)(F)F)nc(SCC(=O)NCCc3ccccc3)n2)cc1OC,81%
2,CCC(C)NC(=O)c1ccc2c(c1)N(Cc1ccccc1)C(=O)c1ccccc1S2(=O)=O (stereo not given),85%
3,COc1ccccc1-c1ccnc2c(-c3ccc(Br)cc3)c(C)nn12,77%
4,CN(C)C(=O)CN(C#N)c1nc(Cl)nc(N(C)C)n1,110%
5,COc1ccc(CC(=O)N(Cc2nc(-c3ccc(C)cc3)no2)C(C)C)cc1,33%
6,CCC(=O)N1CCc2cc(S(=O)(=O)CCC(=O)N3CCN(c4ccccc4Cl)CC3)ccc21,78%
7,CCCCCCn1c(CNC(=O)c2ccccc2)nc2ccccc21,91%
8,COC(=O)c1c(NC(=O)CCCOc2cccc(C)c2)sc2c1CCC(C)C2 (stereo not given),4% (active)
9,O=C(c1ccco1)n1nc(-c2ccccc2)nc1NCc1ccc(Cl)cc1,85%
10,CCOC(=O)c1c(NC(=O)c2ccc(F)cc2)sc2c1CCC(CC)C2 (stereo not given),3% (active)
11,CCC(C(=O)Nc1nnc2n1CCS2)c1ccccc1 (stereo not given),66%
12,CCOC(=O)c1c(C)oc2c1c(O)c(N=O)c1ccccc12,7% (active)
13,COc1ccccc1NC(=O)CSc1ncc(CO)n1Cc1ccc(F)cc1,121%
14,CCn1c2ccccc2c2cc(NC(=O)COC)ccc21,108%
15,COc1cccc(CSc2nnc(-c3ccc(F)cc3)o2)c1,113%
16,N#Cc1ccccc1CSc1nnc(-c2ccc(Br)cc2)o1,73%
17,Cc1nn(-c2nc(-c3ccccc3)cc(C(F)(F)F)n2)c(C)c1Cl,-3% (active)
18,O=C(Cn1cnc2nc3c(cc2c1=O)CCCC3)N1CCN(c2ccccc2)CC1,69%
19,Cc1ccc(Cl)c2sc(N3CCN(C(=O)C4CC4)CC3)nc12,76%
20,Cc1ccccc1Nc1c(-c2ccncc2)nc2ccc(Cl)cn12,128%
21,COc1ccc(OC)c2sc(N3CCN(C(=O)C(C)(C)C)CC3)nc12,69%
22,CCCCN(CC)C(=O)CSc1nc2n[nH]c(C)c2c(=N)n1-c1cccc(C)c1,78%
23,CC1=C(c2ccc(C(C)C)cc2)S(=O)(=O)N=C1N1CCC(C(=O)NCCc2ccco2)CC1,1% (active)
24,CCc1ccccc1NC(=O)Nc1ccc2snnc2c1,82%
25,CCCCSc1nc(-c2cccc(OC)c2)nc2c1Cc1c(CO)cnc(C)c1O2,86%
26,Cc1ccc(S(=O)(=O)N2CCN(Cc3cc(=O)n4nc(-c5ccccc5Cl)sc4n3)CC2)cc1,64%
27,CCOc1ccc(C(=O)Nc2ccc(-n3nncc3-c3ccccc3)cc2)cc1OCC,135%
28,Cc1ccc(NC(=O)c2c(C)nn(-c3ccccc3)c2-n2cccc2)c(Cl)c1,78%

row,SMILES,survival
1,COc1cccc(C(=O)N(Cc2ccco2)c2ccccn2)c1,103%
2,Cc1cccc(Cn2c(=O)n(CCc3ccccc3)c(=O)c3c(C)c(C)sc32)c1,90%
3,CCn1c(O)c(C=Nc2cccc(O)c2)sc1=S,115%
4,O=C(CSc1nc2ccccc2c(=O)n1Cc1ccco1)Nc1ccccc1,106%
5,COc1ccccc1C(=O)N1c2ccccc2C(C)(c2ccc(Cl)cc2)CC1(C)C (stereo not given),2% (active)
6,CCCS(=O)(=O)c1ncc(Cl)c(C(=O)Nc2scc(-c3ccccc3)c2C(=O)OCC)n1,4% (active)
7,Cc1ccc(C(=O)NCC(c2ccco2)S(=O)(=O)c2ccc(Cl)cc2)cc1C (stereo not given),14% (active)
8,COc1ccc(-n2ccnc(NCc3ccc(C)cc3)c2=O)cc1OC,87%
9,Cc1cc2c(cc1S(=O)(=O)NCc1ccc(F)cc1)n(C)c(=O)c(=O)n2C,85%
10,CCC(CC)C(=O)N1c2ccccc2C(C)(c2ccccc2)CC1(C)C (stereo not given),-2% (active)
11,CN1C(C(=O)NC(C)(C)C)=CC(c2ccc3c(c2)OCO3)=NS1(=O)=O,84%
12,CC(C(=O)N(C(C)C)C(C)C)N1CCN(C)CC1 (stereo not given),93%
13,Cc1c(C(=O)Nc2cccc(C(F)(F)F)c2)sc2nc[nH]c(=O)c12,73%
14,O=C(Nc1ccccc1)N1CCN(C(=O)c2nsc3ccccc23)CC1,85%
15,CCOc1ccc(C(=O)NCc2ccc3c(c2)CCN3C(=O)c2ccccc2)cc1,-4% (active)
16,COc1ccc(N2CCN(c3nc(-c4ccccc4F)nc4ccccc34)CC2)cc1,92%
17,CCCn1cnc2cc(NCc3ccc(OC)cc3OC)ccc21,63%
18,CCc1ccc(C(=O)c2cn(CC(=O)Nc3cc(OC)ccc3OC)c3nc(C)ccc3c2=O)cc1,124%
19,COc1ccc(CNC(=O)Cn2nc(N3CCN(c4ccccc4)CC3)ccc2=O)c(OC)c1,-4% (active)
20,Cc1onc(-c2c(Cl)cccc2Cl)c1C(=O)n1c(C)nc2ccccc21,105%
21,CCN1C(=O)c2ccccc2S(=O)(=O)c2ccc(C(=O)NCc3ccc(OC)cc3)cc21,97%
22,COc1cc(OC)c(NC(c2nnc(-c3ccccc3)o2)c2ccc(F)cc2Cl)cc1Cl (stereo not given),66%
23,Cc1nn(CC(=O)Nc2ccc(C(C)C)cc2)c(=O)c2c(C)n(-c3ccc(Cl)cc3)nc12,90%
24,Cc1nc2nc(NCc3cccc(Br)c3)[nH]n2c(=O)c1Cc1ccccc1,68%
25,COCCCNC(=O)CCCCn1c(=O)c2ccccc2n(CC(=O)Nc2ccc(C)cc2C)c1=O,82%
26,CN(c1ccccc1)S(=O)(=O)c1ccc(NC(=O)c2nc(S(C)(=O)=O)ncc2Cl)cc1,2% (active)
27,CC(=O)c1cc(-c2ccccc2)n(CCC(=O)Nc2ccc(C)cc2C)c1C,85%
